Source: PubChem BioAssay (NCATS)
Inconclusive results are not listed. Activity calls are given as the source filed them. The call rests on the fitted dose curve; in most records, active means well fitted inhibition curve with a large enough effect; inconclusive means small, poorly fitted or top-dose-only effect; inactive means flat fitted curve, though single readings scatter.

Legend:
Assay in all cases: qHTS profiling for inhibitors of Plasmodium falciparum proliferation (AID 504749); further: nearly all actives have a fitted effect of over 60% in size
Settings in all cases: P. falciparum in erythrocytes, SYBR Green DNA, 72 h; series mostly up to 28.7 µM
[1] = tested on: CP250
How it was run: (§1)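 SYBR Green fluorescence of parasite DNA, read after lysis and overnight dark incubation, measured growth over 72 h in erythrocyte culture at 0.3% parasitemia and 2.5% hematocrit. Data normalised to DMSO and 0.29 uM artemisinin, with plate-drift correction.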

[2] = tested on: CP252
How it was run: as §1

[3] = tested on: CP256
How it was run: as §1

[4] = tested on: CP260
How it was run: as §1

[5] = tested on: CP262
How it was run: as §1

[6] = tested on: CP265
How it was run: as §1

[7] = tested on: CP268
How it was run: as §1

[8] = tested on: CP269
How it was run: as §1

[9] = tested on: CP286
How it was run: as §1

[10] = tested on: CP291
How it was run: as §1

[11] = tested on: CP297
How it was run: as §1

[12] = tested on: CP305
How it was run: as §1

[13] = tested on: CP325
How it was run: as §1

[14] = tested on: CP335
How it was run: as §1

[15] = tested on: DFO2036
How it was run: as §1

[16] = tested on: DIV14
How it was run: as §1

[17] = tested on: DIV17
How it was run: as §1

[18] = tested on: DIV30
How it was run: as §1

[19] = tested on: Dd2
How it was run: as §1

[20] = tested on: ECU
How it was run: as §1

[21] = tested on: FAB9
How it was run: as §1

[22] = tested on: GB4
How it was run: as §1

[23] = tested on: HB3
How it was run: as §1

[24] = tested on: ICS
How it was run: as §1

[25] = tested on: JCK
How it was run: as §1

[26] = tested on: N140
How it was run: as §1

[27] = tested on: P93_24
How it was run: as §1

[28] = tested on: P94_40
How it was run: as §1

[29] = tested on: PAD
How it was run: as §1

[30] = tested on: PC15
How it was run: as §1

[31] = tested on: PC26
How it was run: as §1

[32] = tested on: PC49
How it was run: as §1

[33] = tested on: SC27B
How it was run: as §1

[34] = tested on: TAB109
How it was run: as §1

[35] = tested on: TAB113
How it was run: as §1

[36] = tested on: TAB165
How it was run: as §1

[37] = tested on: W2
How it was run: as §1

Measured: Potency
Potency means the concentration at half of the fitted maximal effect.

CC(C)C[C@H]1C(=O)N2CCCC2[C@]2(O)O[C@](NC(=O)[C@@H]3C=C4c5cccc6[nH]c(Br)c(c56)C[C@H]4N(C)C3)(C(C)C)C(=O)N12 (some centres not stated)
active: [1] 12.6 µM | [2] 7.08 µM | [3] 11.2 µM | [4] 1.58 µM | [5] 8.49 µM | [6] 5.62 µM | [7] 12 µM | [8] 10.7 µM | [9] 3.55 µM | [10] 10.7 µM | [11] 10.7 µM | [12] 10.7 µM | [13] 9.53 µM | [14] 3.79 µM | [15] 11.2 µM | [16] 3.38 µM | [17] 3.79 µM | [18] 5.36 µM | [19] 2.51 µM | [20] 3.55 µM | [21] 8.91 µM | [22] 6.01 µM | [23] 2.82 µM | [24] 0.708 µM | [25] 10 µM | [26] 3.16 µM | [27] 2.82 µM | [28] 2.82 µM | [29] 3.98 µM | [30] 7.94 µM | [31] 5.36 µM | [32] 6.31 µM | [33] 6.31 µM | [34] 5.62 µM | [35] 3.16 µM | [36] 2.82 µM | [37] 1.69 µM
